Data as given in the supplement of paper PMC12645437, “Orthogonal IMiD-Degron Pairs Induce Selective Protein Degradation in Cells” (ACS Chemical Biology, 2025).
The full ranking holds about 8,300 sequences; the median of “log2 fold change of degron read counts, EGFP-low vs EGFP+ sorted cells (limma voom), compound-induced degradation” is about -1.1, and the highest 2% start at about 3.2. The entries come from a sample that favours the highest values as a whole.

T1: CRBN, Q96SW2
T1 chain: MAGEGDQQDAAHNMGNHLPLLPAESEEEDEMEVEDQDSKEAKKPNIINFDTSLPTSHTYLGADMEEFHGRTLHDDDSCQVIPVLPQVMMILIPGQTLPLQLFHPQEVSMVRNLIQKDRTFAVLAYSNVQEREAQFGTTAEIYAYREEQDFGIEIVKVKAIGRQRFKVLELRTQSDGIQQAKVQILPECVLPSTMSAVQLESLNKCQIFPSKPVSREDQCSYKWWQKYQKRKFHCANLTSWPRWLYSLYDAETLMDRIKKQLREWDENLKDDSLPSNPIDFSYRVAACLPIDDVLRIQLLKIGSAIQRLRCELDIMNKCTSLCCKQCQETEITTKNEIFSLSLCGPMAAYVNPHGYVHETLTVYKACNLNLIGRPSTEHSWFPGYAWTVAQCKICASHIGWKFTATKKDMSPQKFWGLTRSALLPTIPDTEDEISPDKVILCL


Molecular target: T1, CRBN, Q96SW2
Assay: log2 fold change of degron read counts, EGFP-low vs EGFP+ sorted cells (limma voom), compound-induced degradation; higher = more compound-induced degradation of the degron-EGFP fusion; degrons are variants of IKZF1/3 zinc finger 2; compound dose not given here
Settings: Jurkat, 18 h
[1] = compound: compound 19 (5-tert-butyl-thalidomide)
[2] = compound: compound 22 (5-morpholino-thalidomide)
[3] = compound: compound 33 (diphenyl IMiD analogue)
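Note: pooled lentiviral library of zinc finger degron-EGFP fusions in mCherry-positive Jurkat cells, FACS-sorted after compound exposure, with degron abundance counted by next-generation sequencing.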

Sequence | log2 fold change of degron read counts [1] | log2 fold change of degron read counts [2] | log2 fold change of degron read counts [3] | log2 fold change of degron read counts (compound: thalidomide)
FGCPICGRKFTQKGNLLRHIKL [46F_47G_49P_50I_52G_53R_54K_55F_67L_, Q9UKT9] | 3.06 | 0.59 | -1.32 | -0.606
FRCNQCGRVFTQKGNLLRHIKL [46F_47R_49N_50Q_52G_53R_54V_55F_67L_, Q9UKT9] | -2.28 | -2.49 | -2.54 | -1.61
FQCPICGRLFTQKGNLLRHIKL [46F_47Q_49P_50I_52G_53R_54L_55F_67L_, Q9UKT9] | -1.51 | -0.0572 | 0.785 | 2.29
FVCEICGAFFTQKGNLLRHIKL [46F_47V_49E_50I_52G_53A_54F_55F_67L_, Q9UKT9] | -0.344 | -0.0422 | 1.09 | 1.08
FICDVCGALFTQKGNLLRHIKL [46F_47I_49D_50V_52G_53A_54L_55F_67L_, Q9UKT9] | -1.82 | -0.923 | 0.0161 | -0.806
FCCPQCGATFTQKGNLLRHIKL [46F_47C_49P_50Q_52G_53A_54T_55F_67L_, Q9UKT9] | -1.19 | -0.971 | 1.49 | -0.551
FLCPICGREFTQKGNLLRHIKL [46F_47L_49P_50I_52G_53R_54E_55F_67L_, Q9UKT9] | -2.12 | -2.2 | -0.686 | 0.04
FNCNICGAIFTQKGNLLRHIKL [46F_47N_49N_50I_52G_53A_54I_55F_67L_, Q9UKT9] | -1.14 | -1.24 | -0.567 | -1.09
FQCDQCGAWFTQKGNLLRHIKL [46F_47Q_49D_50Q_52G_53A_54W_55F_67L_, Q9UKT9] | -2.29 | -2.57 | -1.93 | -1.39
FFCNVCGAAFTQKGNLLRHIKL [46F_47F_49N_50V_52G_53A_54A_55F_67L_, Q9UKT9] | 1.2 | 1.43 | 0.704 | -0.812
FCCPICGAYFTQKGNLLRHIKL [46F_47C_49P_50I_52G_53A_54Y_55F_67L_, Q9UKT9] | 1.38 | 1.19 | 1.52 | 1.42
FICPICGAYFTQKGNLLRHIKL [46F_47I_49P_50I_52G_53A_54Y_55F_67L_, Q9UKT9] | -0.481 | 2.03 | 1.75 | 1.86
FYCPICGAYFTQKGNLLRHIKL [46F_47Y_49P_50I_52G_53A_54Y_55F_67L_, Q9UKT9] | 3.26 | 3.12 | 2.39 | 1.01
FNCPICGAYFTQKGNLLRHIKL [46F_47N_49P_50I_52G_53A_54Y_55F_67L_, Q9UKT9] | 2.2 | 1.13 | 0.721 | 0.825
FSCPICGAYFTQKGNLLRHIKL [46F_47S_49P_50I_52G_53A_54Y_55F_67L_, Q9UKT9] | 2.23 | 1.26 | 2.17 | 1.38
FWCPICGAYFTQKGNLLRHIKL [46F_47W_49P_50I_52G_53A_54Y_55F_67L_, Q9UKT9] | 2.72 | 2.69 | 2.4 | 0.973
FTCPICGAYFTQKGNLLRHIKL [46F_47T_49P_50I_52G_53A_54Y_55F_67L_, Q9UKT9] | 1 | 2.25 | 2.83 | 3.31
FVCPICGAYFTQKGNLLRHIKL [46F_47V_49P_50I_52G_53A_54Y_55F_67L_, Q9UKT9] | 0.319 | 1.86 | 1.7 | 2.59
FQCPICGAYFTQKGNLLRHIKL [46F_47Q_49P_50I_52G_53A_54Y_55F_67L_, Q9UKT9] | -1.06 | 0.884 | 1.61 | 3.36
